For some of these results: Potency and affinity values are given separately. Calls of active or inactive are those of the source. Unless noted, no rule for the calls is given here.
Columns and labels:
[1] = antimalarial activity against Dd2 strain (AID 2302;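 active = growth inhibition above 50% at the single 2 µM test dose, taken to imply half-maximal potency below 2 µM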;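 also: 0% = DMSO untreated growth and 100% = chloroquine plus artemisinin killed control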); settings: P. falciparum Dd2 in RBCs, LDH growth readout, 72 h; at 2 µM; active compounds read high
[2] = human hepatoma cell viability loss – ATP luminescence, cytotoxicity control for P. falciparum antimalarial project, primary screen (AID 2303;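 active = inhibition above 50%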;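 also: 0% = DMSO wells and 100% = digitonin-killed cells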); settings: HepG2 viability, 24-48 h, at 10 µM, active compounds read high
[3] = molecular target: L-lactate dehydrogenase (Plasmodium falciparum (isolate CDC / Honduras)) (UniProt Q27743); assay: PfLDH activity inhibition – cell lysate, 3D7 strain, counter-screen for P. falciparum growth inhibition project (AID 2304);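 also: 0% = vehicle and 100% = reference inhibitor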; settings: P. falciparum 3D7 crude extract, LDH APAD/NBT absorbance; at 2 µM; active compounds read high
[4] = inhibition of 3D7 malaria parasite growth – strain 3D7 (AID 2306);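 also: 0% = DMSO wells and 100% = chloroquine plus artemisinin control wells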; settings: P. falciparum 3D7 erythrocytic growth, LDH absorbance, 72 h; at 2 µM; active compounds read high
[5] = molecular target: Calcium-dependent protein kinase 1 (Plasmodium falciparum (isolate 3D7)) (UniProt P62344); assay: PfCDPK1 kinase inhibitors, biochemical, TCAMS library (AID 1159585; cut-off not given, nearly all actives have IC50 up to about 0.98 µM;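 also: inhibitors leave more ATP so luminescence rises with inhibition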); settings: recombinant PfCDPK1, Kinase-Glo ATP depletion luminescence
[6] = molecular target: Plasmodium falciparum protein kinase 6 (PK6, PF3D7_1337100) (UniProt Q8IDW1); assay: PfPK6 kinase inhibitors, biochemical, TCAMS library (AID 1159586); settings: recombinant PfPK6, Kinase-Glo ATP depletion luminescence
[7] = molecular target: Protein kinase 7 (PK7), Plasmodium falciparum 3D7 (PF3D7_0213400) (UniProt Q7YTF7); assay: inhibition of Plasmodium PK7 catalytic activity – biochemical, TCAMS antimalarial set, Kinase-Glo luminescence (AID 1159587); settings: recombinant PfPK7, Kinase-Glo ATP depletion luminescence
[8] = molecular target: Calcium-dependent protein kinase 4 (Plasmodium falciparum (isolate 3D7)) (UniProt Q8IBS5); assay: PfCDPK4 kinase inhibitors, biochemical, TCAMS library (AID 1159588; cut-off not given, nearly all actives have IC50 up to about 0.91 µM); settings: recombinant PfCDPK4, Kinase-Glo ATP depletion luminescence
Calcium-dependent protein kinase 4 (Plasmodium falciparum (isolate 3D7)), sequence (Q8IBS5 whole entry, looked up): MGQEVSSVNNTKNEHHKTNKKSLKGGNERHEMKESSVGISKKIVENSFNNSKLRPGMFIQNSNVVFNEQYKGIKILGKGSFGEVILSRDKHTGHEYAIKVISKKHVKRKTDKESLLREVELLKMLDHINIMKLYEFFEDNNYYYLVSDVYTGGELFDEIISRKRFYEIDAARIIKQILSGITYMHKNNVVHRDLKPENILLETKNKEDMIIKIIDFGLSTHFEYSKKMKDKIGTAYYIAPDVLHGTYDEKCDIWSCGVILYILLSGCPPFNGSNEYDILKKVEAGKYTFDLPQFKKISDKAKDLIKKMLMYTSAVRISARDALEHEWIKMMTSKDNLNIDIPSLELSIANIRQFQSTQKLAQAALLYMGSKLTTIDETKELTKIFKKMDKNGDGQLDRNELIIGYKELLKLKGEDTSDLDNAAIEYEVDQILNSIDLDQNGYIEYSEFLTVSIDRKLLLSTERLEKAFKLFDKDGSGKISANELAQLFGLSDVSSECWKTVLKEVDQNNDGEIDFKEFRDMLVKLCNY

L-lactate dehydrogenase (Plasmodium falciparum (isolate CDC / Honduras)), sequence (Q27743 whole entry, looked up): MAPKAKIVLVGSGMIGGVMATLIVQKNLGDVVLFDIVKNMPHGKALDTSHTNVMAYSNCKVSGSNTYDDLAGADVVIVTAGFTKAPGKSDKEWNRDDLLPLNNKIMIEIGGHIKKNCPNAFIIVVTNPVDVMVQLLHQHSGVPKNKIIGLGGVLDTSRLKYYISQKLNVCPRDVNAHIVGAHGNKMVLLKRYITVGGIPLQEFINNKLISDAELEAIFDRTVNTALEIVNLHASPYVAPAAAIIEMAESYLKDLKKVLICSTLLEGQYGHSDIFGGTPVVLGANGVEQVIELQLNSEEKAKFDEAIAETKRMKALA
Plasmodium falciparum protein kinase 6 (PK6, PF3D7_1337100), sequence (Q8IDW1 1-305): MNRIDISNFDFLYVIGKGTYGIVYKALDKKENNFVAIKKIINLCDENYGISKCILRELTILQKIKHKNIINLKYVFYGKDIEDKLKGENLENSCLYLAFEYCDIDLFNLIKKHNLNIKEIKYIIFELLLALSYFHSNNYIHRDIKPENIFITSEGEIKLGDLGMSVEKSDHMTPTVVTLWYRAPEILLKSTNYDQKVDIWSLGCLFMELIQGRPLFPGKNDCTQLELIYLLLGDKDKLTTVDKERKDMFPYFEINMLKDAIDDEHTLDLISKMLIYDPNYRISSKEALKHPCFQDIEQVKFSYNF
Calcium-dependent protein kinase 1 (Plasmodium falciparum (isolate 3D7)), sequence (P62344 whole entry, looked up): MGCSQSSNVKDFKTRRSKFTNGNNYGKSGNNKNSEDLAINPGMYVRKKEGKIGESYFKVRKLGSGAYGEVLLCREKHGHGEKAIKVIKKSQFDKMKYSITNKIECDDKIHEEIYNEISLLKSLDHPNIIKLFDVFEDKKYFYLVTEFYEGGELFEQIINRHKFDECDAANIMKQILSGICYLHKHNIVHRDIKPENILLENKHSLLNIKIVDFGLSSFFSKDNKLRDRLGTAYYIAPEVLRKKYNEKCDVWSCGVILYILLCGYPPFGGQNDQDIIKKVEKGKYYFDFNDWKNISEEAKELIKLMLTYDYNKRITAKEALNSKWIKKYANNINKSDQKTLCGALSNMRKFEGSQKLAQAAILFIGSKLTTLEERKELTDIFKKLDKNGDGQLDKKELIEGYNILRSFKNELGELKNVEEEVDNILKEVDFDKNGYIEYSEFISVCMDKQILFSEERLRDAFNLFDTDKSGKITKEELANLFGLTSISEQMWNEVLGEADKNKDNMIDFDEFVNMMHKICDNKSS
Protein kinase 7 (PK7), Plasmodium falciparum 3D7 (PF3D7_0213400), sequence (Q7YTF7 1-343): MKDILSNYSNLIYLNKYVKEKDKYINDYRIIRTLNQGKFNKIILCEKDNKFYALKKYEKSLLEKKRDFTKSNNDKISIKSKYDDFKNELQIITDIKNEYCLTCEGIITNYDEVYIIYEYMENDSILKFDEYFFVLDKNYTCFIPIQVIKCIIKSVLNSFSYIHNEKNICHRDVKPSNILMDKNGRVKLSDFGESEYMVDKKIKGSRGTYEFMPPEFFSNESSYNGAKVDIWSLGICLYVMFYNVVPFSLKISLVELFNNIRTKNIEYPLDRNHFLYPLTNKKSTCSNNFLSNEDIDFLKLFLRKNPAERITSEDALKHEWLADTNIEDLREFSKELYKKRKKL

O=C(NCCCCN1CCC(c2ccc3c(c2OC(=O)c2ccc(NC(=O)c4ccc(Cl)cc4)cc2)CCCC3)CC1)c1ccc(NC(=O)c2ccc(Cl)cc2)cc1
active: growth inhibition [1] 99% | inhibition [2] 62% | growth inhibition [4] 101%
inactive: inhibition [3] -2% | outcome [5] | outcome [6] | outcome [7] | outcome [8]

CC1=C(C(=O)Nc2ccccc2)C(c2ccc([N+](=O)[O-])cc2)n2ncc(C(=O)Nc3ccccc3)c2N1 (stereo not drawn)
inactive: inhibition [2] 9% | inhibition [3] -1% | outcome [5] | outcome [6] | outcome [7] | outcome [8]
active: growth inhibition [1] 68% | growth inhibition [4] 86%

COc1ccc(OCCON)cc1
inactive: growth inhibition [1] -3% | inhibition [2] 0% | inhibition [3] -2% | outcome [5] | outcome [6] | outcome [7] | outcome [8]
active: growth inhibition [4] 98%

COc1cc2c(c(OC)c1[N+](=O)[O-])C=CC1(O2)N(C)c2ccc([N+](=O)[O-])cc2C1(C)C (stereo not drawn)
inactive: inhibition [2] -13% | inhibition [3] -5% | outcome [5] | outcome [6] | outcome [7] | outcome [8]
active: growth inhibition [1] 89% | growth inhibition [4] 92%

O=C(NCCNc1ccnc(Nc2ccc(F)cc2)n1)c1cc2ccccc2s1
inactive: growth inhibition [1] 34% | inhibition [2] -1% | inhibition [3] -11% | outcome [5] | outcome [6] | outcome [7] | outcome [8]
active: growth inhibition [4] 99%

N#Cc1ccc2c(c1)CCN(CCC1CCC(NC(=O)c3cc4ccc(Br)cc4[nH]3)CC1)C2 (stereo not drawn)
active: growth inhibition [4] 103%
inactive: growth inhibition [1] 17% | inhibition [2] 12% | inhibition [3] -13% | outcome [5] | outcome [6] | outcome [7] | outcome [8]

O=C(CCC1CCCC1)N(Cc1ccc(-c2ccc(CNCCc3ccccc3)cc2)cc1)C1CCCNC1 (stereo not drawn)
inactive: inhibition [3] -2% | outcome [5] | outcome [6] | outcome [7] | outcome [8]
active: growth inhibition [1] 71% | inhibition [2] 99% | growth inhibition [4] 90%

COc1cc(NC(=O)c2sc(-c3ccc(Cl)cc3)cc2NC(=O)N2CCCC2)ccc1OCCN1CCCC1
active: growth inhibition [1] 61% | growth inhibition [4] 101%
inactive: inhibition [2] 22% | inhibition [3] 0% | outcome [5] | outcome [6] | outcome [7] | outcome [8]

O=C(NC1CC1)c1cnc(N2CCN(Cc3c(F)cccc3Cl)CC2)c(Cl)c1
active: growth inhibition [1] 93% | growth inhibition [4] 93%
inactive: inhibition [2] 0% | inhibition [3] -2% | outcome [5] | outcome [6] | outcome [7] | outcome [8]

CCCCc1ccc(-c2nc(NC(=O)Nc3nc(-c4ccccc4)[nH]c3C(=O)OCC)c(C(=O)OCC)[nH]2)cc1
active: growth inhibition [4] 95%
inactive: growth inhibition [1] 26% | inhibition [2] 0% | inhibition [3] -4% | outcome [5] | outcome [6] | outcome [7] | outcome [8]

CC(C)(C)c1ccc(CNC(=O)c2cc(CNC3CCNCC3)ccc2O)cc1
active: growth inhibition [4] 96%
inactive: growth inhibition [1] 8% | inhibition [2] 6% | inhibition [3] 2% | outcome [5] | outcome [6] | outcome [7] | outcome [8]

CCOC(=O)c1[nH]c2ccc(F)cc2c1NC(=O)CN1CCN(c2cccc(C(F)(F)F)c2)CC1
active: growth inhibition [1] 90% | growth inhibition [4] 96%
inactive: inhibition [2] 12% | inhibition [3] -2% | outcome [5] | outcome [6] | outcome [7] | outcome [8]

COc1ccc(-c2ncnc(C(F)(F)F)c2-c2ccc(Cl)cc2)c(O)c1
inactive: growth inhibition [1] 22% | inhibition [2] 1% | inhibition [3] -4% | outcome [5] | outcome [6] | outcome [7] | outcome [8]
active: growth inhibition [4] 100%

COc1ccc2nccc([C@@H](O)CN3CCC(NCc4ccc5c(c4)oc(=S)n5C)CC3)c2c1
active: growth inhibition [1] 68% | growth inhibition [4] 100%
inactive: inhibition [2] 14% | inhibition [3] -6% | outcome [5] | outcome [6] | outcome [7] | outcome [8]

Cc1ccc(-c2cc(C(=O)Nc3ccc(S(=O)(=O)N4CCCC(C)C4)cc3)[nH]n2)c(O)c1 (stereo not drawn)
inactive: inhibition [2] 32% | inhibition [3] -4% | outcome [5] | outcome [6] | outcome [7] | outcome [8]
active: growth inhibition [1] 99% | growth inhibition [4] 102%

Cc1cc(CN2CCC(N3CC(c4ccccc4)(c4ccccc4)OC3=O)C2)ccc1O (stereo not drawn)
inactive: inhibition [2] -3% | inhibition [3] 1% | outcome [5] | outcome [6] | outcome [7] | outcome [8]
active: growth inhibition [1] 68% | growth inhibition [4] 96%

O=C(Nc1ccc(Cl)cc1)c1ccc(CN2CCCN(CC3CCCCC3)CC2)cc1
active: growth inhibition [4] 92%
inactive: growth inhibition [1] 42% | inhibition [2] 48% | inhibition [3] 0% | outcome [5] | outcome [6] | outcome [7] | outcome [8]

COc1ccc(CNCc2ccc(-c3ccc(-c4nc5c(C)cccc5[nH]4)cc3)cc2)cc1
inactive: inhibition [3] 2% | outcome [5] | outcome [6] | outcome [7] | outcome [8]
active: growth inhibition [1] 97% | inhibition [2] 53% | growth inhibition [4] 101%

CCN(CC)CC(O)Cc1c2ccc([N+](=O)[O-])cc2nc2cc(OC)c(OC)cc12 (stereo not drawn)
active: growth inhibition [4] 100%
inactive: growth inhibition [1] 37% | inhibition [2] 41% | inhibition [3] -6% | outcome [5] | outcome [6] | outcome [7] | outcome [8]

CCCCCCOc1ccc(C(N)=NCc2ccccc2)c2c1CCCC2
active: inhibition [2] 62% | growth inhibition [4] 96%
inactive: growth inhibition [1] 35% | inhibition [3] -3% | outcome [5] | outcome [6] | outcome [7] | outcome [8]

CC(C)N1CCN(C(CN2CCN(CCCOc3cccc4ccccc34)CC2)c2ccc(F)cc2)CC1 (stereo not drawn)
active: growth inhibition [1] 75% | inhibition [2] 54% | growth inhibition [4] 101%
inactive: inhibition [3] 4% | outcome [5] | outcome [6] | outcome [7] | outcome [8]

CC(C)(C)c1cc(N=NC(=O)c2ccncc2)cc(C(C)(C)C)c1O
active: growth inhibition [1] 99% | growth inhibition [4] 99%
inactive: inhibition [2] 47% | inhibition [3] 1% | outcome [5] | outcome [6] | outcome [7] | outcome [8]

COc1ccc2c(NN=Cc3cccnc3)ccnc2c1
active: growth inhibition [4] 97%
inactive: growth inhibition [1] 26% | inhibition [2] 3% | inhibition [3] -4% | outcome [5] | outcome [6] | outcome [7] | outcome [8]

CN(C)CCOc1ccc(N2CCN(CCCCNC(=O)c3ccc(NC(=O)c4ccc(Cl)cc4)cc3)CC2)cc1
inactive: inhibition [2] 13% | inhibition [3] 0% | outcome [5] | outcome [6] | outcome [7] | outcome [8]
active: growth inhibition [1] 98% | growth inhibition [4] 99%

COc1ccc2ncc(Cl)c([C@@H](O)CN3CCC(NCc4cc5c(cn4)OCCO5)CC3)c2c1
active: growth inhibition [1] 100% | growth inhibition [4] 101%
inactive: inhibition [2] 8% | inhibition [3] 3% | outcome [5] | outcome [6] | outcome [7] | outcome [8]

O=C(Nc1ccc(Oc2ccccc2)cc1)N(CCN1CCCC1)Cc1ccc(-c2ccc(CN3CCNCC3)cc2)cc1
inactive: inhibition [2] 48% | inhibition [3] -2% | outcome [5] | outcome [6] | outcome [7] | outcome [8]
active: growth inhibition [1] 90% | growth inhibition [4] 88%

COCCn1c(-c2cccc(Cl)c2)nn(-c2ccc([N+](=O)[O-])cc2Cl)c1=S
active: growth inhibition [1] 99% | growth inhibition [4] 100%
inactive: inhibition [2] 2% | inhibition [3] -2% | outcome [5] | outcome [6] | outcome [7] | outcome [8]

COc1ccc(Nc2ccnc3cc(-c4ccccn4)ccc23)cc1OC
active: growth inhibition [4] 91%
inactive: growth inhibition [1] 26% | inhibition [2] 14% | inhibition [3] 1% | outcome [5] | outcome [6] | outcome [7] | outcome [8]

CC(=O)Nc1ccc(CNC2Cc3ccc(-c4ccc(Cl)c(Cl)c4)cc3C2)cc1 (stereo not drawn)
inactive: growth inhibition [1] 7% | inhibition [2] 49% | inhibition [3] -3% | outcome [5] | outcome [6] | outcome [7] | outcome [8]
active: growth inhibition [4] 89%

COc1ccc(CCNCCCCCCNCCc2ccc(Cl)cc2)c(Cl)c1OC
inactive: growth inhibition [1] 4% | inhibition [3] 5% | outcome [5] | outcome [6] | outcome [7] | outcome [8]
active: inhibition [2] 88% | growth inhibition [4] 101%

CC1(C)N=C(N)N=C(N)N1OCC=Cc1ccccc1
inactive: inhibition [3] -3% | outcome [5] | outcome [6] | outcome [7] | outcome [8]
active: growth inhibition [1] 96% | inhibition [2] 62% | growth inhibition [4] 94%

Cc1cnc(CS(=O)c2nc3ccc(C(F)(F)F)cc3[nH]2)cc1OCc1ccccc1 (stereo not drawn)
active: growth inhibition [1] 76% | growth inhibition [4] 93%
inactive: inhibition [2] -7% | inhibition [3] -2% | outcome [5] | outcome [6] | outcome [7] | outcome [8]

CCOc1cc(Cl)c(C(C)NC(=O)c2ccccc2)cc1OCC (stereo not drawn)
active: growth inhibition [4] 91%
inactive: growth inhibition [1] 49% | inhibition [2] -3% | inhibition [3] -1% | outcome [5] | outcome [6] | outcome [7] | outcome [8]

CCCSc1nc2c(c(=O)n1CCc1ccccc1)C1(CCCC1)Cc1ccccc1-2
active: growth inhibition [1] 53% | growth inhibition [4] 99%
inactive: inhibition [2] 46% | inhibition [3] -4% | outcome [5] | outcome [6] | outcome [7] | outcome [8]

CCC(C)NC(=O)Nc1cccc(-c2cccc(-c3nc4c(C)cccc4[nH]3)c2)c1 (stereo not drawn)
inactive: growth inhibition [1] 27% | inhibition [2] 3% | inhibition [3] 5% | outcome [5] | outcome [6] | outcome [7] | outcome [8]
active: growth inhibition [4] 101%

CCCCOc1ccc(N2C(N)=NC(N)=NC2(C)C)cc1
active: growth inhibition [4] 97%
inactive: growth inhibition [1] 3% | inhibition [2] 16% | inhibition [3] 6% | outcome [5] | outcome [6] | outcome [7] | outcome [8]

Cc1ccccc1Nc1cc(Nc2ccccc2C)c2ccccc2n1
active: growth inhibition [1] 93% | growth inhibition [4] 96%
inactive: inhibition [2] 28% | inhibition [3] -1% | outcome [5] | outcome [6] | outcome [7] | outcome [8]

COc1ccccc1CNC(=O)c1cc(OC)c(OC)cc1NC(=O)c1cccs1
inactive: inhibition [2] 12% | inhibition [3] 3% | outcome [5] | outcome [6] | outcome [7] | outcome [8]
active: growth inhibition [1] 71% | growth inhibition [4] 88%

COc1ccc(NC(=O)NC2CCN(CCCCCNC(=O)/C=C/c3ccc(Cl)c(Cl)c3)CC2)cc1
active: growth inhibition [4] 96%
inactive: growth inhibition [1] 1% | inhibition [2] 5% | inhibition [3] 0% | outcome [5] | outcome [6] | outcome [7] | outcome [8]

CCNc1cc(C)nc(Nc2ccc(NC(=O)c3ccco3)cc2)n1
inactive: growth inhibition [1] 32% | inhibition [2] 24% | inhibition [3] -2% | outcome [5] | outcome [6] | outcome [7] | outcome [8]
active: growth inhibition [4] 95%

CCCc1cc(Cc2cnc(N)nc2N)cc(OC)c1OC
active: growth inhibition [4] 87%
inactive: growth inhibition [1] 4% | inhibition [2] 2% | inhibition [3] 6% | outcome [5] | outcome [6] | outcome [7] | outcome [8]
